# Compounds without any hit were thinned out: in the full panel of roughly 79,000, 15% have a hit. Unmarked numbers belong to inactive results. Activity calls are given as the source filed them. No stated cut-off is given here; in the data, active means growth inhibition above about 70%; inactive means the rest.
# Legend:
# [1] = NCI Yeast Anticancer Drug Screen. Data for the rad52 strain (AID 147);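 further: 0% = growth of vehicle-treated control cultures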; settings: S. cerevisiae rad52 mutant growth inhibition, stronger effect = higher value
# Summary of the method: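 The repair-mutant yeast strain was incubated with compounds, then growth was read and inhibition derived relative to vehicle.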
# [2] = NCI Yeast Anticancer Drug Screen. Data for the rad50EPP+ strain (AID 151);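 further: 0% = growth of vehicle-treated control cultures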; settings: S. cerevisiae rad50 mutant strain, stronger effect = higher value
# Summary of the method: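 Vehicle-normalised growth inhibition; rad50EPP+ yeast strain, altered in DNA damage repair, compound-treated.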
# [3] = NCI Yeast Anticancer Drug Screen. Data for the mgt1 strain (AID 153); settings: S. cerevisiae mgt1 mutant growth inhibition, stronger effect = higher value
# Summary of the method: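 Vehicle-normalized growth inhibition is determined in mgt1 yeast, a strain selected for a defined alteration in DNA repair or cell cycle control.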
# [4] = NCI Yeast Anticancer Drug Screen. Data for the rad50 strain (AID 155);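 further: 0% = growth of vehicle-only cultures of the same strain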; settings: S. cerevisiae rad50 strain growth inhibition, stronger effect = higher value
# Summary of the method: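 Compounds were tested on a yeast strain with an engineered DNA damage repair alteration; the reported value is growth inhibition normalised to vehicle treatment.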
# [5] = NCI Yeast Anticancer Drug Screen. Data for the mec2-1 strain (AID 157); settings: S. cerevisiae mec2-1 strain, stronger effect = higher value
# Summary of the method: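 Mutant yeast (mec2-1) grown with compound; growth inhibition relative to vehicle control reported.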
# [6] = NCI Yeast Anticancer Drug Screen. Data for the rad14 strain (AID 159);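 further: 0% = growth of vehicle-treated control cultures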; settings: S. cerevisiae rad14 strain growth inhibition, stronger effect = higher value
# Summary of the method: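 Compound-treated yeast with a defined DNA-repair lesion; growth inhibition normalised to vehicle-treated cultures.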
# [7] = NCI Yeast Anticancer Drug Screen. Data for the sgs1 mgt1 strain (AID 161);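 further: 0% = growth of cultures given vehicle only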; settings: S. cerevisiae sgs1 mgt1 strain, stronger effect = higher value
# Summary of the method: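 Growth of a repair-deficient yeast mutant was monitored after compound treatment and expressed as inhibition relative to vehicle-treated cultures.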
# [8] = NCI Yeast Anticancer Drug Screen. Data for the CLN2oe strain (AID 163);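 further: 0% = growth of vehicle-only control cultures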; settings: S. cerevisiae CLN2oe strain, stronger effect = higher value
# Summary of the method: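 Compounds are applied to yeast harbouring a defined cell-cycle control change; reduced growth compared with vehicle-treated controls gives the value.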
# [9] = NCI Yeast Anticancer Drug Screen. Data for the cln2 rad14 strain (AID 165);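 further: 0% = growth equal to vehicle treated cultures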; settings: S. cerevisiae cln2 rad14 strain, stronger effect = higher value
# Summary of the method: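 Readout is yeast growth inhibition versus vehicle-treated controls, using a strain with cln2 and rad14 alterations exposed to compound.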
# [10] = NCI Yeast Anticancer Drug Screen. Data for the bub3 strain (AID 167); settings: S. cerevisiae bub3 mutant strain, stronger effect = higher value
# Summary of the method: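 Growth of a checkpoint-deficient yeast mutant is measured after compound exposure. Values represent inhibition relative to vehicle.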
# [11] = NCI Yeast Anticancer Drug Screen. Data for the wt2 strain (AID 169);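 further: 0% = growth of vehicle-treated yeast cultures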; settings: S. cerevisiae wt2 strain growth inhibition, stronger effect = higher value
# Summary of the method: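 Against vehicle-treated controls, the growth of yeast exposed to each compound was compared, and the inhibition was recorded.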
# [12] = NCI Yeast Anticancer Drug Screen. Data for the mlh1 strain (AID 171);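 further: 0% = growth of vehicle-treated control cultures of the same strain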; settings: S. cerevisiae mlh1 strain growth inhibition, stronger effect = higher value
# Summary of the method: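 Measured: yeast growth. Reference: vehicle-treated controls. Organism: strain with a defined alteration affecting DNA damage repair or cell cycle control, treated with compound.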
# [13] = NCI Yeast Anticancer Drug Screen. Data for the sgs1 strain (AID 173);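 further: 0% = growth of vehicle-only control cultures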; settings: S. cerevisiae sgs1 mutant, stronger effect = higher value
# Summary of the method: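 Each compound was added to cultures of the altered yeast strain. Growth was recorded, and inhibition was derived by comparison with vehicle controls.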
# [14] = NCI Yeast Anticancer Drug Screen. Data for the mlh1 rad18 strain (AID 175); settings: S. cerevisiae mlh1 rad18 strain growth inhibition, stronger effect = higher value
# Summary of the method: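 Genetically defined yeast (DNA repair-deficient) exposed to compounds; growth inhibition determined relative to vehicle.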
# [15] = NCI Yeast Anticancer Drug Screen. Data for the rad18 strain (AID 177); settings: S. cerevisiae rad18 mutant growth inhibition, stronger effect = higher value
# Summary of the method: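 Vehicle-treated cultures served as the baseline for scoring compound-induced growth inhibition in DNA-repair-mutant yeast.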
# [16] = NCI Yeast Anticancer Drug Screen. Data for the wt1 strain (AID 149);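 further: 0% = growth of vehicle-treated wt1 cultures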; settings: S. cerevisiae wt1 strain (SPY 50644) growth inhibition, stronger effect = higher value
# Summary of the method: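 Readout: yeast growth inhibition, normalised to vehicle controls, in the wt1 strain exposed to test compounds.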
# [17] = at 5.0 µM (retest, dose inferred, filed as 0.5)
# [18] = at 50.0 µM (retest, dose inferred, filed as 5.0)
smiles,measurement,setting,value
OCC(CO)C(c1cccc2ccccc12)c1cccc2ccccc12,growth inhibition,[1]; at 1.2 µM,3%
same,growth inhibition,[1]; at 3.7 µM,42%
same,growth inhibition,[1]; at 11.0 µM,98% (active)
same,growth inhibition,[1]; at 33.0 µM,98% (active)
same,growth inhibition,[1]; at 100.0 µM,88% (active)
same,growth inhibition,[2]; at 1.2 µM,0%
same,growth inhibition,[2]; at 3.7 µM,3%
same,growth inhibition,[2]; at 11.0 µM,10%
same,growth inhibition,[2]; at 33.0 µM,13%
same,growth inhibition,[2]; at 100.0 µM,-2%
same,growth inhibition,[3]; at 1.2 µM,-1%
same,growth inhibition,[3]; at 3.7 µM,9%
same,growth inhibition,[3]; at 11.0 µM,98% (active)
same,growth inhibition,[3]; at 33.0 µM,99% (active)
same,growth inhibition,[3]; at 100.0 µM,93% (active)
same,growth inhibition,[4]; at 1.2 µM,4%
same,growth inhibition,[4]; at 3.7 µM,40%
same,growth inhibition,[4]; [17],19%
same,growth inhibition,[4]; at 11.0 µM,98% (active)
same,growth inhibition,[4]; at 33.0 µM,98% (active)
same,growth inhibition,[4]; [18],99% (active)
same,growth inhibition,[4]; at 50.0 µM,99.3% (active)
same,growth inhibition,[4]; at 100.0 µM,88% (active)
same,growth inhibition,[5]; at 1.2 µM,-1%
same,growth inhibition,[5]; at 3.7 µM,21%
same,growth inhibition,[5]; [17],4%
same,growth inhibition,[5]; at 11.0 µM,98% (active)
same,growth inhibition,[5]; at 33.0 µM,99% (active)
same,growth inhibition,[5]; [18],99% (active)
same,growth inhibition,[5]; at 50.0 µM,99.2% (active)
same,growth inhibition,[5]; at 100.0 µM,92% (active)
same,growth inhibition,[6]; at 1.2 µM,0%
same,growth inhibition,[6]; at 3.7 µM,20%
same,growth inhibition,[6]; at 11.0 µM,99% (active)
same,growth inhibition,[6]; at 33.0 µM,99% (active)
same,growth inhibition,[6]; at 100.0 µM,90% (active)
same,growth inhibition,[7]; [17],6%
same,growth inhibition,[7]; [18],100% (active)
same,growth inhibition,[7]; at 50.0 µM,99.2% (active)
same,growth inhibition,[8]; at 1.2 µM,-2%
same,growth inhibition,[8]; at 3.7 µM,28%
same,growth inhibition,[8]; at 11.0 µM,99% (active)
same,growth inhibition,[8]; at 33.0 µM,99% (active)
same,growth inhibition,[8]; at 100.0 µM,88% (active)
same,growth inhibition,[9]; [17],2%
same,growth inhibition,[9]; [18],97% (active)
same,growth inhibition,[9]; at 50.0 µM,99.2% (active)
same,growth inhibition,[10]; at 1.2 µM,-1%
same,growth inhibition,[10]; at 3.7 µM,9%
same,growth inhibition,[10]; [17],-1%
same,growth inhibition,[10]; at 11.0 µM,98% (active)
same,growth inhibition,[10]; at 33.0 µM,99% (active)
same,growth inhibition,[10]; [18],99% (active)
same,growth inhibition,[10]; at 50.0 µM,99.3% (active)
same,growth inhibition,[10]; at 100.0 µM,89% (active)
same,growth inhibition,[11]; at 1.2 µM,-4%
same,growth inhibition,[11]; at 3.7 µM,3%
same,growth inhibition,[11]; at 11.0 µM,98% (active)
same,growth inhibition,[11]; at 33.0 µM,99% (active)
same,growth inhibition,[11]; at 100.0 µM,90% (active)
same,growth inhibition,[12]; at 1.2 µM,0%
same,growth inhibition,[12]; at 3.7 µM,11%
same,growth inhibition,[12]; at 11.0 µM,99% (active)
same,growth inhibition,[12]; at 33.0 µM,99% (active)
same,growth inhibition,[12]; at 100.0 µM,92% (active)
same,growth inhibition,[13]; at 1.2 µM,1%
same,growth inhibition,[13]; at 3.7 µM,15%
same,growth inhibition,[13]; at 11.0 µM,98% (active)
same,growth inhibition,[13]; at 33.0 µM,99% (active)
same,growth inhibition,[13]; at 100.0 µM,93% (active)
same,growth inhibition,[14]; [17],7%
same,growth inhibition,[14]; [18],99% (active)
same,growth inhibition,[14]; at 50.0 µM,98.7% (active)
same,growth inhibition,[15]; at 1.2 µM,7%
same,growth inhibition,[15]; at 3.7 µM,53%
same,growth inhibition,[15]; at 11.0 µM,98% (active)
same,growth inhibition,[15]; at 33.0 µM,99% (active)
same,growth inhibition,[15]; at 100.0 µM,88% (active)
CC12C(=O)OC(=O)C(c3ccccc31)c1ccccc12,growth inhibition,[1]; at 1.2 µM,-8%
same,growth inhibition,[1]; at 3.7 µM,-2%
same,growth inhibition,[1]; at 11.0 µM,-12%
same,growth inhibition,[1]; at 33.0 µM,-4%
same,growth inhibition,[1]; at 100.0 µM,3%
same,growth inhibition,[16]; at 1.2 µM,2%
same,growth inhibition,[16]; at 3.7 µM,-2%
same,growth inhibition,[16]; at 11.0 µM,4%
same,growth inhibition,[16]; at 33.0 µM,2%
same,growth inhibition,[16]; at 100.0 µM,9%
same,growth inhibition,[3]; at 1.2 µM,-7%
same,growth inhibition,[3]; at 3.7 µM,-9%
same,growth inhibition,[3]; at 11.0 µM,-5%
same,growth inhibition,[3]; at 33.0 µM,-4%
same,growth inhibition,[3]; at 100.0 µM,-6%
same,growth inhibition,[4]; at 1.2 µM,-18%
same,growth inhibition,[4]; at 3.7 µM,-17%
same,growth inhibition,[4]; [17],43%
same,growth inhibition,[4]; at 11.0 µM,-16%
same,growth inhibition,[4]; at 33.0 µM,-16%
same,growth inhibition,[4]; [18],21%
same,growth inhibition,[4]; at 50.0 µM,98.3% (active)
same,growth inhibition,[4]; at 100.0 µM,20%
same,growth inhibition,[5]; at 1.2 µM,-5%
same,growth inhibition,[5]; at 3.7 µM,-6%
same,growth inhibition,[5]; [17],47%
same,growth inhibition,[5]; at 11.0 µM,-5%
same,growth inhibition,[5]; at 33.0 µM,-5%
same,growth inhibition,[5]; [18],28%
same,growth inhibition,[5]; at 50.0 µM,91% (active)
same,growth inhibition,[5]; at 100.0 µM,-2%
same,growth inhibition,[6]; at 1.2 µM,-4%
same,growth inhibition,[6]; at 3.7 µM,-9%
same,growth inhibition,[6]; at 11.0 µM,0%
same,growth inhibition,[6]; at 33.0 µM,2%
same,growth inhibition,[6]; at 100.0 µM,8%
same,growth inhibition,[7]; [17],33%
same,growth inhibition,[7]; [18],21%
same,growth inhibition,[7]; at 50.0 µM,97.2% (active)
same,growth inhibition,[8]; at 1.2 µM,-9%
same,growth inhibition,[8]; at 3.7 µM,-8%
same,growth inhibition,[8]; at 11.0 µM,-10%
same,growth inhibition,[8]; at 33.0 µM,-11%
same,growth inhibition,[8]; at 100.0 µM,-10%
same,growth inhibition,[9]; [17],9%
same,growth inhibition,[9]; [18],5%
same,growth inhibition,[9]; at 50.0 µM,76.2% (active)
same,growth inhibition,[10]; at 1.2 µM,-7%
same,growth inhibition,[10]; at 3.7 µM,-5%
same,growth inhibition,[10]; [17],28%
same,growth inhibition,[10]; at 11.0 µM,-8%
same,growth inhibition,[10]; at 33.0 µM,-5%
same,growth inhibition,[10]; [18],49%
same,growth inhibition,[10]; at 50.0 µM,68.1%
same,growth inhibition,[10]; at 100.0 µM,2%
same,growth inhibition,[11]; at 1.2 µM,-7%
same,growth inhibition,[11]; at 3.7 µM,-5%
same,growth inhibition,[11]; at 11.0 µM,11%
same,growth inhibition,[11]; at 33.0 µM,9%
same,growth inhibition,[11]; at 100.0 µM,7%
same,growth inhibition,[12]; at 1.2 µM,-11%
same,growth inhibition,[12]; at 3.7 µM,-9%
same,growth inhibition,[12]; at 11.0 µM,-7%
same,growth inhibition,[12]; at 33.0 µM,-6%
same,growth inhibition,[12]; at 100.0 µM,-6%
same,growth inhibition,[13]; at 1.2 µM,-12%
same,growth inhibition,[13]; at 3.7 µM,-8%
same,growth inhibition,[13]; at 11.0 µM,-1%
same,growth inhibition,[13]; at 33.0 µM,2%
same,growth inhibition,[13]; at 100.0 µM,11%
same,growth inhibition,[14]; [17],58%
same,growth inhibition,[14]; [18],54%
same,growth inhibition,[14]; at 50.0 µM,93.6% (active)
same,growth inhibition,[15]; at 1.2 µM,-8%
same,growth inhibition,[15]; at 3.7 µM,-10%
same,growth inhibition,[15]; at 11.0 µM,-5%
same,growth inhibition,[15]; at 33.0 µM,0%
same,growth inhibition,[15]; at 100.0 µM,-7%

# Reference: PubChem BioAssay (NCI)
